Records with an inconclusive call do not appear. Active and inactive are the calls of the source. The calls were made as follows: active = hit-call score of the fitted dose curve at least 0.9, where 1 is the maximum; inconclusive = response in the unintended direction; inactive = score below 0.9.
The compounds below were run against human CYP1A1, CYP1A1 (gene 1543) (UniProt P04798) (assay: NVS_ADME_hCYP1A1: NovaScreen (NVS) CYP450-related Enzyme Activity (ADME) Assay for human CYP1A1 (AID 2283100)).
Protocol: NVS_ADME_hCYP1A1 is a biochemical, single-readout assay that uses extracted gene-proteins in a cell-free assay. Measurements were taken 1 hour after chemical dosing in a 96-well plate.NVS_ADME_hCYP1A1 is one of one assay component(s) measured or calculated from the NVS_ADME_hCYP1A1 assay. It is designed to make measurements of enzyme activity, a form of enzyme reporter, as detected with fluorescence intensity signals by Fluorescence technology.Data from the assay component NVS_ADME_hCYP1A1 was analyzed into 1 assay endpoint. This assay endpoint, NVS_ADME_hCYP1A1, was analyzed in the positive analysis fitting direction relative to Acetonitrile as the negative control and baseline of activity. Using a type of enzyme reporter, loss-of-signal activity can be used to understand changes in the enzymatic activity as they relate to the gene CYP1A1. Furthermore, this assay endpoint can be referred to as a primary readout, because this assay has produced multiple assay endpoints where this one serves a enzymatic activity function. To generalize the intended target to other relatable targets, this assay endpoint is annotated to the cyp intended target family, where the subfamily is xenobiotic metabolism.
Binding assays used specific radioligands (tritiated, iodinated) with non-radioactive competitive displacement ligands in agonist or antagonist protocols (as indicated) and various reference compounds and inhibitors to titrate specific binding to receptors and transporters. Most enzyme assays (CYPs, kinases, phosphatases, proteases, HDACs) used recombinant protein and specific substrates (fluorescence mostly, some colorimetric and radioactive) and inhibitors, followed by a biochemical separation of substrate and product. All assays for the biochemical HTS were initially run in duplicate at a single concentration (10 uM for CYP450 assays and 25 uM for all others). Assay-chemical combinations meeting a pre-defined threshold (e.g., 30% inhibition and other criteria defined below) were then run in singleton concentration-response format with maximum concentration of 20 uM for CYPs and 50 uM for all others. Each assay was run with positive and negative controls, and concurrent controls on every plate. The follow-up (secondary) screen tested active chemical-pairs in concentration series, as well as a few additional assays not tested in the primary screen, some selected negative inactives, and several cases re-run in the concentration series for confirmatory purposes.

Sequence of human CYP1A1, CYP1A1 (gene 1543) (P04798 whole entry, looked up): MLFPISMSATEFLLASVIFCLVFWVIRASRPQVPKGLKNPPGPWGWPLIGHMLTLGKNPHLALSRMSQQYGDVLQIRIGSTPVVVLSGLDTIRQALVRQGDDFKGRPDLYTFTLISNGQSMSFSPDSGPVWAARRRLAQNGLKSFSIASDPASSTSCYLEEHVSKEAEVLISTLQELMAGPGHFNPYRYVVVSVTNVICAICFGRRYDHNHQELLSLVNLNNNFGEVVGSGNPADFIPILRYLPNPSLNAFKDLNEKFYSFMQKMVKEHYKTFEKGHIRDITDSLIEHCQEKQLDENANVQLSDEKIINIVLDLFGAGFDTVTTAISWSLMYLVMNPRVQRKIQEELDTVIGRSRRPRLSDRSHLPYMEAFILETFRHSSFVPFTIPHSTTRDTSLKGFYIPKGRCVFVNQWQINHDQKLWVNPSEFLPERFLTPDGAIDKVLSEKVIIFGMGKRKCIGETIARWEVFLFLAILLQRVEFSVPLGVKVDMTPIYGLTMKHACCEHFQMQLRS

SMILES	outcome	AC50
C=CC1(C)OC(=O)N(c2cc(Cl)cc(Cl)c2)C1=O (stereo unspecified)	inactive	
COP(=S)(OC)Oc1nc(Cl)c(Cl)cc1Cl	inactive	
CCOC(=O)CC(SP(=S)(OC)OC)C(=O)OCC (stereo unspecified)		2.87 µM (active)
CCNc1nc(Cl)nc(NCC)n1	inactive	
CCCC1COC(Cn2cncn2)(c2ccc(Cl)cc2Cl)O1 (stereo unspecified)		7.82 µM (active)
O=C(Nc1ccccc1)Nc1ccnc(Cl)c1		9.34 µM (active)
CC1COC(Cn2cncn2)(c2ccc(Oc3ccc(Cl)cc3)cc2Cl)O1 (stereo unspecified)		1.63 µM (active)
CCOC(=O)C(Cl)Cc1cc(-n2nc(C)n(C(F)F)c2=O)c(F)cc1Cl (stereo unspecified)		5.46 µM (active)
CON(C)C(=O)Nc1ccc(Cl)c(Cl)c1		3.72 µM (active)
OC(c1ccc(Cl)cc1)(c1cncnc1)c1ccccc1Cl (stereo unspecified)		8.07 µM (active)
CS/C(C)=N/OC(=O)N(C)SN(C)C(=O)O/N=C(\C)SC		10 µM (active)
N#CC(CCc1ccc(Cl)cc1)(Cn1cncn1)c1ccccc1 (stereo unspecified)	inactive	
CCOP(=S)(OCC)SCn1c(=O)oc2cc(Cl)ccc21		0.513 µM (active)
COC(=O)N(OC)c1ccccc1COc1ccn(-c2ccc(Cl)cc2)n1		1.87 µM (active)
CCCCOC(=O)c1ccccc1C(=O)OCCCC	inactive	
CCNc1nc(Cl)nc(NC(C)C)n1	inactive	

Source: PubChem BioAssay (EPA / NIEHS)
